# Only some compounds are listed: those with a hit (about 2.9% of all), similar ones and a draw of the others.
# NadD block – inhibitors of S. aureus NadD, primary screen, biochemical, colorimetric, uHTS; inhibition, % at 20 µM; purified NadD enzyme, colorimetric absorbance read-out; actives 0.78% (n = 360,000); in the data active = inhibition above about 26%
# APOBEC3A inh – APOBEC3A ssDNA deaminase inhibitors, primary screen, selectivity assay for APOBEC3G inhibitor project, biochemical, FAM/TAMRA oligo cleavage fluorescence; recombinant A3A, FAM/TAMRA ssDNA deamination fluorescence; DNA dC->dU-editing enzyme APOBEC-3A (Homo sapiens), P31941; inhibition, % at 20 µM; actives 0.41% (n = 330,000);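 active = at least 40% inhibition at 20 µM here, with at most 30% in a related deaminase screen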;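 also: plate controls were A3A with DMSO for no effect and wells lacking A3A enzyme for full effect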
# Target sequence (P31941 whole entry, looked up): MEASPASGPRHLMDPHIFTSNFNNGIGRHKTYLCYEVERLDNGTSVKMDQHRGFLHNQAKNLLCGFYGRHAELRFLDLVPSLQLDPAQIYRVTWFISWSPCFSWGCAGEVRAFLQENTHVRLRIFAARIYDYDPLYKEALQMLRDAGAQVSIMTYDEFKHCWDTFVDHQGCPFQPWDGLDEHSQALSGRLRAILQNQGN
# H9c2 protect – cardioprotection against H2O2-induced cell death, primary screen, uHTS, H9c2 cells, ATPLite luminescence | H9c2 cardiomyocytes, H2O2 injury protection, 2 h | protection from H2O2 cell death, % at 20 µM | actives 0.63% (n = 360,000);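 active = compounds giving at least 50% protection of heart cells from peroxide-induced death in the single-dose screen, raw or plate-pattern-corrected value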;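 also: 0% = DMSO wells with peroxide and 100% = DMSO wells without peroxide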
# A3G deaminase – APOBEC3G DNA deaminase inhibitors, primary screen, biochemical, fluorescence, single-stranded DNA substrate, uHTS; inhibition, % at 20 µM; recombinant A3G, ssDNA deamination FAM/TAMRA fluorescence; AID 493012, 2011; actives 0.28% (n = 330,000); DNA dC->dU-editing enzyme APOBEC-3G (Homo sapiens), Q9HC16;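 active = inhibition of at least 40% at 20 µM, with no more than 30% in the related APOBEC3A deaminase screen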;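 also: plate controls were DMSO wells with A3G for no effect and wells lacking A3G enzyme for full effect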
# Target sequence (Q9HC16 whole entry, looked up): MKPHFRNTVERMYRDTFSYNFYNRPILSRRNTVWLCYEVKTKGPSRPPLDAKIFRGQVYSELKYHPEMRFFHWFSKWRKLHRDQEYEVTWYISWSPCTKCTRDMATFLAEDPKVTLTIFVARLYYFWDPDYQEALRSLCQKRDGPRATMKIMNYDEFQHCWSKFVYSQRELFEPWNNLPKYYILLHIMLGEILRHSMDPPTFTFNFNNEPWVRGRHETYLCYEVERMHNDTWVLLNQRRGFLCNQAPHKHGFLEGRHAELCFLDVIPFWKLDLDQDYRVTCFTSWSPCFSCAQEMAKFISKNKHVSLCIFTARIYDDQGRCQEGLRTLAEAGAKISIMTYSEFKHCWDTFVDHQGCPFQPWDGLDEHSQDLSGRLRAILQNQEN
# PfGluPho inh – PfG6PD enzyme inhibitors, primary screen, biochemical, fluorescence intensity, uHTS; glucose-6-phosphate dehydrogenase-6-phosphogluconolactonase (Plasmodium falciparum 3D7); PfGluPho enzyme, NADPH resazurin-diaphorase fluorescence; inhibition, % at 20 µM; actives 0.78% (n = 350,000); AID 504690, 2011;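 active = inhibition reaching at least a set limit at 20 µM in the primary screen, cut at about 59% in these data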;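 also: 0% = DMSO wells with substrate and 100% = DMSO wells lacking glucose-6-phosphate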
# TAG inh – inhibitors of triacylglycerol accumulation, primary screen, cell-based, uHTS, fluorescence, H9c2. H9c2 cells, Nile Red lipid (TAG) fluorescence; cells loaded with 200 µM oleic acid. actives 0.66% (n = 230,000). inhibition, % at 12.5 µM;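 active = pattern-corrected inhibition of lipid staining of at least 50% with the nuclear-stain viability signal not falling by more than 50%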;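 also: 0% = DMSO wells and 100% = triacsin C control wells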
# NadD inh conf – inhibitors of S. aureus NadD, confirmation, biochemical, colorimetric, single concentration | shares compounds with NadD block | purified S. aureus NadD, colorimetric enzyme assay | inhibition, % at 20 µM | actives 13% (n = 2,000); in the data active = inhibition mostly above about 42%, no sharp cut-off; inactive = mostly below about 42%
# * marks the source's active call; other numbers are inactive results; . = no result shown.
SMILES,NadD block,APOBEC3A inh,H9c2 protect,A3G deaminase,PfGluPho inh,TAG inh,NadD inh conf
O=[N+]([O-])c1cccc(-c2cc(-c3cc(Br)ccc3O)[nH]n2)c1,37.7*,0.0,-23.0,0.2,12.1,.,4.4
COc1ccc(/C=C(\C#N)c2nc3ccccc3[nH]2)cc1O,1.6,-1.8,-4.0,-4.5,-11.3,.,.
O=C1CCC(C(=O)N2CCCCCC2)CN1Cc1cccc(C(F)(F)F)c1 (stereo unspecified),3.6,-2.4,-1.4,-4.2,9.2,.,.
Cc1ccc(-n2nc3c(c2NC(=O)/C=C\c2ccc4c(c2)OCO4)CSC3)cc1,41.5*,0.5,19.5,-8.6,3.9,2.0,61.9*
O=C(CSc1nc2c(cnn2-c2ccc(F)cc2)c(=O)[nH]1)N1N=C(c2cccs2)CC1c1ccc(F)cc1 (stereo unspecified),53.5*,.,10.2,.,.,-6.6,0.6
S=C(NCCN1CCOCC1)N/N=C/c1cccs1,-2.6,-5.5,0.3,-3.7,1.2,.,.
CC1Cc2ccccc2N1Cc1nc2scc(-c3cccs3)c2c(=O)[nH]1 (stereo unspecified),46.0*,2.8,6.1,-0.2,1.7,-4.1,-4.5
Cc1ccccc1C(=O)Nc1nc(-c2cccnc2)cs1,30.0*,-3.9,-1.5,9.7,-9.7,3.4,13.8
Cc1ccc2nc(/C(C#N)=C/c3ccc(-c4cccc([N+](=O)[O-])c4)o3)[nH]c2c1,32.0*,.,-25.7,.,-12.6,.,8.6
Cc1ccc(NC(=O)CN(C)C(=O)c2ccccc2Sc2ccccc2C#N)cc1,0.7,-4.6,-4.4,-8.3,12.2,-13.6,.
O=C(Cn1nc(Cc2ccncc2)c2ccccc2c1=O)Nc1cccnc1Cl,-0.4,3.1,4.7,-5.2,-8.9,-6.1,.
CC1=CC(=O)N(c2cccc3c(N4C(=O)C=C(C)C4=O)cccc23)C1=O,57.6*,.,10.7,.,20.8,9.8,41.1
Cc1ccc(S(=O)(=O)N(C(=O)c2ccncc2)c2ccc3oc4c(c3c2)CCCC4)cc1[N+](=O)[O-],34.6*,-2.6,-15.8,-5.1,-5.3,.,16.8
O=C(Nc1cccc(C(F)(F)F)c1)C1Cc2c(-c3ccccc3Oc3ccccc3)ccnc2O1 (stereo unspecified),0.6,.,-21.5,.,.,-8.0,.
COc1ccc(-c2csc(Nc3ccc(S(=O)(=O)Nc4cc(OC)nc(OC)n4)cc3)n2)cc1,28.0*,-1.8,-8.6,-3.9,-17.7,.,41.8
O=CNn1cnc2c(oc3nc(-c4ccccc4)cc(-c4ccco4)c32)c1=O,35.8*,-2.4,-1.0,-6.5,-15.0,26.2,4.9
CC1CCN(CC(=O)Nc2cccc(Cl)c2)CC1,-2.6,4.1,4.7,-4.5,-15.1,-4.1,.
COc1ccc(Cl)cc1NC(=O)CN(C)C(=O)CCSc1ccc(C)cc1,-7.4,-1.9,-8.2,-5.9,19.6,30.7,.
C[C@@H]1CN([C@@H](C)CO)C(=O)Cc2cc(NC(=O)Nc3cccc4ccccc34)ccc2O[C@@H]1CN(C)Cc1ccc(C(F)(F)F)cc1,31.3*,-0.4,-5.7,-5.7,21.1,48.5,9.3
CC(=O)N1CCN(c2ccc(NC(=O)c3ccc4ccccc4c3)cc2)CC1,-7.2,-1.8,-0.7,-7.4,-4.4,.,.
O=C(Nc1ccc(Oc2ccc3c(c2)C(=O)N(c2ccc(O)cc2)C3=O)cc1)c1cccs1,33.6*,-1.3,-3.2,-3.9,-11.7,.,-4.3
Cc1nn(CC(=O)Nc2ccc3c(c2)nc2n3CCN(C3CCCCC3)C2)c(=O)c2ccccc12,31.7*,8.0,-4.0,22.7,11.6,17.8,13.1
N=c1c(C(=O)NCc2ccccc2)cc2c(=O)n3ccccc3nc2n1Cc1ccco1,31.1*,-1.9,7.1,-1.1,12.6,11.0,10.4
N#C/C(=C(/O)CN1CCN(c2ccccc2F)CC1)c1nc(-c2ccccc2)cs1,31.3*,-6.4,-1.6,-9.0,-22.4,5.1,25.4
O=C1c2ccc(-c3ccc(Cl)c(C(F)(F)F)c3)cc2S(=O)(=O)c2cccc(C(=O)N3CCN(c4ccc(Cl)cn4)CC3)c21,54.6*,0.6,2.6,-6.5,16.9,.,7.2
SMILES,NadD block,APOBEC3A inh,H9c2 protect,A3G deaminase,PfGluPho inh,TAG inh,NadD inh conf
CCCCn1c(-c2ccc(Cl)c(Cl)c2)nc2cc3[nH]c(=O)c(C(C)C)nc3cc21,37.6*,0.4,-12.2,-7.2,14.8,-23.5,15.6
CCOc1ccc(-n2c(=S)sc3c(=O)n(-c4ccccc4)c(SC)nc32)cc1,8.1,-2.1,-8.3,-8.3,-34.9,.,.
N#C/C(=C\c1coc2ccc(O)cc2c1=O)C(=O)Nc1nc2ccccc2s1,30.4*,12.2,18.8,-13.5,3.8,6.6,41.6
Cc1ccccc1NC(=O)c1c(C)[nH]c(=S)c(C#N)c1-c1ccc(Cl)cc1,17.8,2.8,6.5,3.5,30.3,2.2,.
S=c1[nH]nc(-c2cc(-c3ccsc3)n[nH]2)n1-c1cccc2ccccc12,31.6*,-4.1,1.8,-9.3,25.9,.,31.7
COc1ccc(N2C(=O)Cc3c2nc(N)c(C#N)c3N)cc1,-0.6,0.7,0.7,-5.5,8.7,-8.4,.
Cc1ccc(S(=O)(=O)NC(=O)N(CCC#N)Cc2ccccc2)cc1,-0.7,0.0,-1.9,-2.0,-0.3,.,.
CC(C)NC(=S)NC(c1ccccc1)(c1ccccc1)c1ccccc1,-2.6,-5.7,-9.8,-6.8,15.3,.,.
C=CCn1c(=O)[nH]c(=O)c2c(N)c(C(=O)c3ccc(OC)cc3)sc21,-6.7,.,-5.1,.,11.5,8.8,.
CC1(C(=O)N2CCC(CC3CC(c4ccc(Cl)cc4)=NO3)(C(=O)NCC3CCCCC3)CC2)CC1 (stereo unspecified),2.7,-4.0,9.0,-10.4,-15.4,13.4,.
Cc1ccc(C)c(C(=O)NCCN(C)C)c1,-2.5,0.0,-0.1,-4.6,1.0,-0.4,.
O=C(/C=C/c1cccc([N+](=O)[O-])c1)NC(=S)Nc1cccc(NC(=O)c2ccccc2Cl)c1,29.0*,5.1,15.2,3.9,5.5,.,-4.9
CCCCC1=CC2=CC(=O)C(C)(OC(=O)CC)C(=O)C2=CO1 (stereo unspecified),32.6*,-1.4,5.5,-9.3,6.0,5.2,45.3*
COc1ccc(-c2ccc(-c3nc4c(c(=O)[nH]c(=O)n4Cc4ccccc4)n3C)o2)c([N+](=O)[O-])c1,52.4*,-3.3,0.8,-6.7,-4.3,.,9.0
